Assay outcomes (PubChem)
G9a inh: blocks human histone lysine methyltransferase G9a; Q96KQ7; G9a H3K9 monomethylation, AlphaScreen, 2 h; Potency, µM (doses to about 102 µM), without a hit: top-dose activity, negative = inhibition, most hits filed as inhibitors; 350,000 compounds, 8.8% hits; note: potency is the fitted concentration of half-maximal effect; nearly all actives have a fitted effect of over 75% in size
Target sequence (Q96KQ7 913-1193 limits assumed): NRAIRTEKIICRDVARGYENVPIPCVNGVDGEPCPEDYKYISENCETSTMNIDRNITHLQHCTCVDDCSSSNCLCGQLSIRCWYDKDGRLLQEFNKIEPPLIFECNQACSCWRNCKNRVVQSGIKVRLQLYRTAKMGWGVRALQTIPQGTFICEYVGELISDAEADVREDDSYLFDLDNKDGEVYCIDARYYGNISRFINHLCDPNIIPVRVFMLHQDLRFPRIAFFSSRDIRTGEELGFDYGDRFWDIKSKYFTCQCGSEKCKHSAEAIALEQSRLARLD
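Compounds were preincubated with 20 nM G9a for 15 min, after which biotinylated H3K9 peptide (500 nM) and SAM (20 uM) started a 2 h room-temperature reaction. Monomethylated product was quantified by antibody-based AlphaScreen chemiluminescence.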
Tau FP inhib: blocks human tau fibril formation measured by polarization; 280,000 compounds, 0.39% hits; P10636; Potency, µM (top dose mostly 57.7 µM), without a hit: at the highest dose activity, negative = inhibition, actives largely listed as inhibitors; K18 P301L tau heparin fibrillization, Alexa594 FP, 6 h; note: potency is the fitted concentration of half-maximal effect; nearly all actives have a fitted effect of over 55% in size
Target sequence (P10636 561-689 P618L limits assumed): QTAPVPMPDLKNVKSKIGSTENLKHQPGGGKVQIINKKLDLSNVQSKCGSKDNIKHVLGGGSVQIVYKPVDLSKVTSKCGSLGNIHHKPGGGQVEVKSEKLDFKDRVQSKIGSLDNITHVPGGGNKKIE
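Human tau K18 […] P301L fragment, 15 uM unlabeled plus 0.24 uM Alexa 594-labeled tau (final), with compound and 20 uM heparin in 100 mM sodium acetate pH 7; 6 hr at 37 C, then Alexa 594 FP read.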
Tau fluor counter: counter-screen for tau fibril formation inhibitors; tau K18 P301L Alexa594 fluorescence, heparin fibrillization; Potency, µM (doses to about 57.7 µM), inactives show top-dose activity change, negative = decrease; 280,000 compounds, 0.93% hits; note: potency is the fitted concentration of half-maximal effect; nearly all actives have a fitted effect of over 55% in size
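Human K18 P301L tau (15 uM unlabeled plus 0.24 uM Alexa 594-labeled, final) in 100 mM sodium acetate pH 7 was mixed with compound and 20 uM heparin and incubated 6 hr at 37 C.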
Sfp PPTase inh: blocks B. subtilis Sfp PPTase activity; Biochemical Sfp PPTase activity, qHTS; Potency, µM, for the others: largest response in the series, negative = inhibition, actives largely listed as inhibitors; 310,000 compounds, 3.5% hits;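 note: the enzyme is Sfp with the accession as filed and its product quenches rhodamine fluorescence; potency is the fitted concentration of half-maximal effect; 0% = enzyme reaction without inhibitor and -100% = no enzyme wells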
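Fluorescence-quenching assay with 15 nM Sfp, 5 uM rhodamine-CoA and 12.5 uM BHQ-2-labelled ybbR peptide in pH 7.6 Hepes/MgCl2 buffer. Enzyme was pre-incubated with compound for 15 min at room temperature. Rate was taken from the 30-min fluorescence change (525/598 nm).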
Tau fibril ThT: inhibitors of human tau fibril formation, thioflavin T binding | recombinant tau K18 P301L (four-repeat tau fragment), heparin-induced fibrillization, ThT fluorescence | Potency, µM (doses to about 57.4 µM), inactives show at the top dose activity, negative = inhibition, hits mostly inhibitors | 270,000 compounds, 2.1% hits | AID 1460; note: potency is the fitted concentration of half-maximal effect; nearly all actives have a fitted effect of over 55% in size
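Tau K18 P301L fragment (15 uM unlabeled plus 0.24 uM Alexa 594-labeled) in 100 mM sodium acetate pH 7 with compound, fibrillization induced by 20 uM heparin for 6 hr at 37 C. Thioflavin T (30 uM) added, fluorescence read after 1 hr (ex 450, em 510 nm).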
Coupling enz: coupling enzyme interference in Giardia aldolase counter-screen. coupling enzyme system counterscreen, AmpLite Red fluorescence. activity change, negative = inhibition, % at 58.2 µM, hits read low. 290,000 compounds, 0.67% hits. AID 2472; in the data active = activity change below about -30%
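Activity here indicates interference with the coupling reaction, not aldolase inhibition. Compounds at 57.5 uM final met coupling enzymes for 10 min at RT; substrate and AmpLite Red detection followed, with a 525/598 nm fluorescence read after 20 min.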
An asterisk follows results filed as active; ? = inconclusive; . = not tested or not shown; [ ] = another dose, or the depositor's remark. Shown are actives, neighbours in structure and some others; about 11% of the full set was active somewhere. Unless noted, calls come from the whole dose curve; as a rule, active = well fitted curve in the direction sought with a large enough effect; inconclusive = small, poorly fitted or top-dose-only effect, or another doubt; inactive = no such curve, though single readings can be large; an effect the other way counts as inactive or inconclusive. Unless noted, % is set by controls: 0 for no effect and ±100 for the full control effect.

SMILES | G9a inh | Tau FP inhib | Tau fluor counter | Sfp PPTase inh | Tau fibril ThT | Coupling enz
COc1cc(-c2noc(C)c2C(=O)NCCc2c[nH]c3ccccc23)cc(OC)c1OC | 32µM* | . | . | 7% | . | -1
Cc1cccc(N2C(=O)CSC23C(=O)N(CC(=O)NCCc2ccccc2)c2ccccc23)c1 (centres undefined) | -4%[59 µM] | -1% | -12% | . | 0% | .
COc1ccc(CCN2CC(C#N)=C3c4cc(OC)c(OC)cc4CCN3C2)cc1OC | ? | 5% | -9% | -9% | ? | 0
CNC(=O)c1[nH]cnc1C(=O)NCC(=O)OCc1ccccc1 | 45µM* | . | . | 8% | . | 2
O=C(COc1ccc(/C=N/NS(=O)(=O)c2ccccc2)cc1)Nc1cccc(Cl)c1 | 50µM* | 8% | 16µM*[quencher] | 19% | ? | -2
COC(CNC(=O)c1ccc(CS(=O)(=O)c2ccc(Br)cc2)o1)OC | -20% | . | . | 5% | . | -1
NC(=O)CSc1cn(CCNC(=O)c2cccs2)c2ccccc12 | 22%[12.7 µM] | -8% | -9% | -1% | -17% | -2
COc1ccc(N2CCN(C(=O)C(C)n3nc(C)c4sc5ccccc5c4c3=O)CC2)cc1 (centres undefined) | ? | -11% | -30% | . | ? | .
O=C(COCC(=O)Nc1cccc(C(F)(F)F)c1)Nc1cccc(C(F)(F)F)c1 | 5%[59 µM] | 11µM* | ? | 13% | 5% | -16
O=C(O)Cn1cnc2scc(-c3ccccc3)c2c1=O | . | . | . | -3% | . | -1
Cc1ccc(C)c(N2CCN(C(=O)Cn3ncc4c([nH]c5ccc(C)cc54)c3=O)CC2)c1 | 71µM* | . | . | 25% | . | .
COc1ccc(CCNC(=O)CN2CCCc3ccccc32)cc1OC | 56µM* | 1% | -5% | 2% | -4% | 4
O=C(c1ccccc1F)N1CCN(c2ccc([N+](=O)[O-])c(NCc3cccnc3)c2)CC1 | ? | 5% | -15% | -4% | 16µM* | 1
CCOC(=O)CSc1nnc(NCC(=O)OC)c(=O)[nH]1 | ? | -18% | -18% | 56µM* | ? | 3
COc1cccc(C2C(C)CCC3C(=O)N(C)C(C(C)C)C(=O)N32)c1 (centres undefined) | . | 1%[11.6 µM] | -4%[11.6 µM] | 1% | -3%[11.5 µM] | -1
Cc1ccc(C)c(CS(=O)(=O)c2cn(CC(=O)N(C(C)C)C(C)C)c3ccccc23)c1 | -6%[59 µM] | -4% | -10% | . | -3% | .
CCC(=O)Nc1sc2c(c1C(=O)Nc1ccc(Br)cc1)CCCCC2 | ? | -3% | -12% | . | -13% | .
Cc1ccc(Cl)cc1NC(=O)Nc1cn(CC(C)C)c(=O)c2ccccc12 | ? | 1% | ? | . | -2% | .
Cc1cc(NC(=O)CN2CCN(c3ccc(O)cc3)CC2)no1 | 15%[0.501 µM] | 0% | -12% | 79µM* | -15% | .
CCCC[n+]1c(-c2ccc(Cl)cc2Cl)csc1Nc1ccccc1 | 11µM* | 0% | -16% | -2% | -10% | 3
COc1ccccc1NC(=S)NCCc1ccc(S(N)(=O)=O)cc1 | -3% | 3% | -1% | 17% | -9% | 1
O=C(CSc1nnc2c(n1)[nH]c1ccc(F)cc12)Nc1ccccc1F | -34% | . | . | -4% | . | 5
Cc1sc(NC(=O)c2cc(-c3ccc(Cl)cc3)nc3ccccc23)c(C(N)=O)c1C | 13µM* | -7% | -17% | ? | -10% | 2
CCn1c(SCC(=O)c2ccc(O)c(O)c2)nnc1-c1ccc(C)cc1 | 10%[2.33 µM] | -4% | -20% | -16% | ? | 1
CN(C)S(=O)(=O)c1cc(NC(=O)CN2CCOCC2)ccc1Cl | 23% | 4% | 2% | 24% | -4% | 1
Cc1cc(C)cc(-n2nnc(-c3nc(-c4ccc5c(c4)OCO5)no3)c2C)c1 | 8%[59 µM] | -7% | -23% | . | ? | .
CC(=O)NN1C(=O)/C(=C\c2ccc(O)cc2)SC1=S | ? | -3% | -13% | 11% | ? | 0
